Among all 320,000 compounds or so, about 22,000 (6.9%) were called active. Another 27% or so got no clear call; they are omitted. This is one part of a sample in which actives are shown more often than they occur. Values without a mark were called inactive. Calls come from the whole dose curve; as a rule, active = well fitted inhibition curve with a large enough effect; inconclusive = small, poorly fitted or top-dose-only effect, or another doubt; inactive = no such curve, though single readings can be large or run the other way.
Test: Primary qHTS for delayed death inhibitors of the malarial parasite plastid, 96 hour incubation
Settings: P. falciparum luciferase reporter growth; series mostly up to 28.7 µM; activity change, negative = inhibition: at the top concentration
Procedure, shortened: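 Two parasite generations (96 h, 37 C, 5% CO2) of compound exposure in infected erythrocytes (0.05% parasitemia, 2% hematocrit). Luciferase-reporter P. falciparum; decreased luminescence indicates inhibited growth, aimed at apicoplast-acting delayed death.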
% is set by controls: 0 for no effect and ±100 for the full control effect; potency is the fitted concentration of half-maximal effect.

Row | Structure (SMILES) | activity change, negative = inhibition | Potency
1 | CSc1nccc(NC(=O)c2ccc(C(C)(C)C)cc2)n1 | 13.2% | –
2 | O=C1CN(C(=O)c2ccccc2F)C(c2ccc(F)cc2)c2cc(F)ccc2N1 (configuration not stated) | 13% | –
3 | CCOC(=O)c1cc(C(C)C)sc1NC(=O)COC(=O)c1nccnc1N | 62.1% | –
4 | O=C(Nc1ccc(OCC(=O)N2CCOCC2)cc1)c1cc(F)c(F)cc1Cl | -15.8% | –
5 | CC(C)C[C@H](NC(=O)[C@@H]1O[C@H]1C(=O)O)C(=O)NCCCCN=C(N)N | – | 3.29 µM (active)
6 | O=C(CCCCO)c1ccc(O)c(Cl)c1 | 104% | –
7 | CCc1sc(C(=O)N2CCN(CC(=O)Nc3cccc(F)c3)CC2)cc1C | -79.8% | –
8 | CC(C)C(=O)Nc1ccc2c(c1)oc1ccccc12 | -9.01% | –
9 | CCOc1cc(N2CCOCC2)c(OCC)cc1NC(=O)COc1cccc(Cl)c1 | -4.08% | –
10 | O=C(CN1C(=O)NC2(CCCC2)C1=O)NCC1CCCO1 (configuration not stated) | 10.6% | –
11 | Cc1ccc(C(=O)C[n+]2cc(-c3ccccc3)n3c2CCCCC3)cc1 | – | 0.415 µM (active)
12 | COc1cccc(N2C(=O)CN(Cc3ccccc3)C2=S)c1 | – | 1.31 µM (active)
13 | CCOC(=O)Cn1c(=O)n(Cc2ccc(OC)cc2)c(=O)c2cccnc21 | 28.9% | –
14 | CCOC(=O)CNC(=O)CN1C(=O)CCSc2ccccc21 | – | 11.7 µM (active)
15 | N#CCSc1nc2ccc(N3CCOCC3)cc2c(=O)n1CCc1ccccc1 | – | 13.1 µM (active)
16 | O=C(Nc1ccccc1C(=O)O)c1ccc(N2C(=O)C3CC=CCC3C2=O)cc1 (configuration not stated) | 0% | –
17 | O=C(c1ccccc1F)N1CCN(S(=O)(=O)c2ccc(Br)cc2)CC1 | -20% | –
18 | Cc1c(S(=O)(=O)N2CC(C)CC(C)C2)c(=O)n(C)c(=O)n1C (configuration not stated) | 17.7% | –
19 | COc1cc(OC)nc(S(C)(=O)=O)n1 | – | 11.7 µM (active)
20 | CCCCc1nc(NCc2ccccc2)c(C#N)c2c1CCCC2 | – | 5.22 µM (active)
21 | COc1ccccc1CCNC(=O)C1CCN(C(=O)/C=C/c2ccccc2)CC1 | 118% | –
22 | O=C(NC1CCCCC1)c1ccc(-c2ccc(Cl)cc2)o1 | 131% | –
23 | COc1ccc(Cl)cc1C(=O)NCc1cn(C)nc1C | 24.3% | –
24 | O=C(Nc1cccc(C(F)(F)F)c1)c1cnccn1 | 16.6% | –
25 | O=C(NC1CCCC1)C(c1c(F)cccc1Cl)N(C(=O)c1csnn1)C1CC1 (configuration not stated) | -4.38% | –
26 | CCOC(=O)COc1nc(C)cc(C(F)(F)F)c1C#N | 10.9% | –

Row | Structure (SMILES) | activity change, negative = inhibition | Potency
27 | COc1cc(C(=O)OC2CCOC2=O)c([N+](=O)[O-])cc1OC (configuration not stated) | 15% | –
28 | COc1ccccc1/C=N/N1CCN(Cc2ccccc2Cl)CC1 | 39.7% | –
29 | Cc1nc2ccccc2c(=O)n1NC(=O)c1ccccc1 | -8.41% | –
30 | CC(C)(C)OC(=O)N/N=C/c1cn(-c2ccccc2)nc1-c1cccnc1 | – | 2.33 µM (active)
31 | Cc1ccc(O)c(NC(=O)c2cc(-c3ccco3)on2)c1 | 37.5% | –
32 | CCOC(=O)c1cc2c(n(-c3ccc(C)cc3)c1=O)CCCC2=O | 26.5% | –
33 | CCN1CCN(Cc2c(O)ccc3c(=O)c(-c4ccc(OC)c(OC)c4)c(C(F)(F)F)oc23)CC1 | 90% | –
34 | COc1ccc(-n2nc(C(=O)NCC(=O)Nc3cccc(C)n3)c3ccccc3c2=O)cc1 | 19.7% | –
35 | CN(Cc1nc2ccccc2s1)C(=O)c1ccc(F)cc1 | 18.1% | –
36 | COc1cc(OC)cc(C(=O)NCC(=O)N2CCCCCCC2)c1 | -16.6% | –
37 | CSCCC(=O)N1CCCC(CNC(=O)c2ccccc2Cl)C1 (configuration not stated) | 0% | –
38 | COc1ccc(N2C(=O)C(Cc3ccccc3)NC2=S)cc1 (configuration not stated) | 44.9% | –
39 | Cc1cc(S(=O)(=O)c2cc3ccc(O)c(C)c3oc2=O)ccc1F | 4.07% | –
40 | CCC(CC)c1nnc(NC(=O)/C=C/c2ccco2)s1 | -13.8% | –
41 | CCN(C(=O)COC(=O)C1CCN(S(=O)(=O)c2ccc(C)c(C)c2)CC1)C1CCS(=O)(=O)C1 (configuration not stated) | -1.93% | –
42 | Cc1ccc(NC(=O)C2CC(c3ccc(F)cc3)=NO2)cc1 (configuration not stated) | – | 4.15 µM (active)
43 | COc1ccccc1CC(=O)Nc1ccc(S(=O)(=O)N2CCCC2)cc1 | -1.9% | –
44 | O=C(c1cc(COc2ccc(F)c(F)c2)on1)N1CCOCC1 | -9.89% | –
45 | COC(=O)c1ccc2c(C(C)(C)O)c(C(C)(C)O)[nH]c2c1 | 57.4% | –
46 | COc1ccc(N(CC(=O)Nc2cc(OC)cc(OC)c2)S(=O)(=O)c2c(C)n[nH]c2C)cc1 | 3.89% | –
47 | CC(=O)N1CCN(C(=O)C2(NC(=O)Nc3ccc(C)cc3)CCCCC2)CC1 | 363% | –
48 | CC1CC(C)CN(c2ccc(S(=O)(=O)N3CCOCC3)cc2)C1 (configuration not stated) | – | inactive
49 | COc1ccc(NC(=O)CN(C)CC(=O)Nc2cccc(C(F)(F)F)c2)cc1 | -20.6% | –
50 | Cc1nn(Cc2ccccc2)c(C)c1C(=O)N1CCN(CC(=O)Nc2ccccc2Cl)CC1 | – | 13.1 µM (active)
51 | O=C1CC2(CCN(C(=O)COc3ccc(F)cc3)CC2)Oc2ccccc21 | -16.8% | –
52 | CC(C)(C)OC(=O)N1CCC(NC(=O)c2[nH]cnc2C(=O)N[C@@H](Cc2ccccc2)C(=O)OCc2ccccc2)CC1 | – | 1.47 µM (active)

— PubChem BioAssay AID504834 (National Center for Advancing Translational Sciences (NCATS), 2011)
